Screens (PubChem BioAssay)
RORgamma inh – ROR gamma (mouse) transcription inhibition; P51450; Drosophila S2 Gal4-RORgamma UAS-luciferase reporter, 20 h; Potency, µM (highest dose often 53.6 µM), for inactives: at the highest dose activity change, negative = inhibition, usual class: inhibitors; 310,000 compounds, 5.4% hits; further: potency means the concentration at half of the fitted maximal effect; nearly all actives have a fitted effect of over 60% in size
Target sequence (P51450 whole entry, looked up, the tested form may be a part): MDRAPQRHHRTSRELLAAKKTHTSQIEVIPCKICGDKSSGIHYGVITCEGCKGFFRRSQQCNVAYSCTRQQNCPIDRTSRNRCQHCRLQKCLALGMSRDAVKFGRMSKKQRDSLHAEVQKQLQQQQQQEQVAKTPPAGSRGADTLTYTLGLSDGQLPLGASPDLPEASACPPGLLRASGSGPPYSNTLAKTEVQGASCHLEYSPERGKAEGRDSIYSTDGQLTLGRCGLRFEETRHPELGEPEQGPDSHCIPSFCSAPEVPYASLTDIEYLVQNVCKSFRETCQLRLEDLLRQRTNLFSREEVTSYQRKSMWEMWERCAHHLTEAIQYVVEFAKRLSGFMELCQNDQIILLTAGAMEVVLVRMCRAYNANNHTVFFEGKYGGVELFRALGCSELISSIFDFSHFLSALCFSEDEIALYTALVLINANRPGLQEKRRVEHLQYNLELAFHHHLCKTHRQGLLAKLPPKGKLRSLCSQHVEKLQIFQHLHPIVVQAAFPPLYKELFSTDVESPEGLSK
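ROR gamma transcriptional activity was tracked as Gal4-UAS luciferase output in stably transfected Drosophila Schneider cells, with compound added 1 hr before 700 uM copper sulfate induction and a 20 hr ambient-temperature incubation.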
ELG1 repair inh – ELG1-dependent DNA repair inhibition; HEK293T ELG1-luciferase reporter, luminescence, 16 h; DNA damage induced by 5-fluorouridine; Potency, µM (doses to about 46.1 µM), for inactives: at the highest dose activity change, negative = inhibition, actives largely listed as inhibitors; 330,000 compounds, 2.3% hits; AID 504467; further: potency means the concentration at half of the fitted maximal effect; nearly all actives have a fitted effect of over 55% in size
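Step one: seed 2,000 cells per well. Step two: pin-transfer compound or DMSO alongside 5-fluorouridine. Step three: incubate 16 hr, 37 °C, 5% CO2. Step four: add ONE-Glo, wait 30 min, read luminescence.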
TDP1 cell noCPT – qHTS for Inhibitors of human tyrosyl-DNA phosphodiesterase 1 (TDP1): qHTS in cells in absence of CPT. Potency, µM (doses to about 46.2 µM), for inactives: top-dose activity change, negative = growth inhibition, usual class: inhibitors. 420,000 compounds, 15% hits. DT40 Tdp1-/- hTDP1 cells, no CPT, ATP luminescence, 48 h; further: potency means the concentration at half of the fitted maximal effect; nearly all actives have a fitted effect of over 55% in size
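Camptothecin absent (DMSO only). Human TDP1-complemented DT40 knockout cells, 400 cells/well, 37 °C for minimum 48 hr; ATP measured via CellTiter-Glo, 30 min dark incubation, luminescence.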
TDP1 cell CPT – growth inhibition of DT40 Tdp1-/-;hTDP1 cells with camptothecin (screen for TDP1 inhibitors). chicken DT40 Tdp1-/-;hTDP1 cells + 20 nM CPT, ATP luminescence, 48 h. Potency, µM (doses to about 46.2 µM), for the others: top-dose activity change, negative = growth inhibition, actives largely listed as inhibitors. 420,000 compounds, 12% hits. AID 686979; further: potency means the concentration at half of the fitted maximal effect; nearly all actives have a fitted effect of over 55% in size
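Cell growth measured by CellTiter-Glo luminescence after a minimum 48 h, 37 C compound exposure with 20 nM CPT in Tdp1-knockout DT40 cells stably expressing hTDP1, seeded 400/well; qHTS titration format.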
IL-1B inflam inh – inhibitors of inflammasome signaling (IL-1 beta secretion); THP-1 LPS/ATP IL-1B secretion, AlphaLISA, 16 h; active compounds read low; activity change, % at 57.5 µM; 360,000 compounds, 4.7% hits; AID 743279; in the data active means activity change below about -50%; inconclusive means mostly about -30% to -49%
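THP-1 cells pretreated 1 hr with compounds (up to 57.5 uM final), then stimulated with LPS (250 ng/mL final) plus ATP (1.25 mM final); secreted IL-1B measured by AlphaLISA after 16 hr, decreased signal indicating inhibition.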
Gal4-VP16 FLuc – inhibits Gal4-VP16 luciferase reporter, ROR gamma counter-screen | Potency, µM (highest dose often 53.6 µM), for inactives: at the highest dose activity, negative = inhibition, most hits filed as inhibitors | 310,000 compounds, 3.5% hits | Drosophila S2 Gal4-VP16 UAS-luciferase, luminescence, 20 h | AID 2546;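 further: Gal4-VP16 expression switched on by copper sulfate through the metallothionein promoter; potency means the concentration at half of the fitted maximal effect; nearly all actives have a fitted effect of over 50% in size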
* = called active by the depositor; ? = inconclusive; . = no result shown; [ ] = dose if it differs, or a comment. Rows were chosen to be rich in hits. Some 21% of all compounds tested hit in one or more screens of this group. Unless noted, the call rests on the fitted dose curve; in most records, active means well fitted curve in the direction sought with a large enough effect; inconclusive means small, poorly fitted or top-dose-only effect, or another doubt; inactive means no such curve, though single readings can be large; an effect the other way counts as inactive or inconclusive. On the % scale 0 is the no-effect control and ±100 the full control effect.

SMILES | RORgamma inh | ELG1 repair inh | TDP1 cell noCPT | TDP1 cell CPT | IL-1B inflam inh | Gal4-VP16 FLuc
CC(C)NC(=O)[C@@H]1C[C@H]1[C@@H](NC(=O)OCc1ccccc1)c1ccccc1 | 21% | . | . | . | . | 7%
C#CCCCO/N=C1/C[C@@H](O)[C@@H](O)[C@@H]2[C@@H]3C(=O)N(C(C)(C)C)C(=O)[C@H]3CC[C@@H]12 | -23%[10 µM] | . | . | . | . | 8%[10 µM]
COc1ccc(CC(=O)N2N=C(C)CC2(O)C(F)(F)F)cc1OC (stereo unspecified) | ? | 8% | -5% | 6% | 15 | ?
CCOC(=O)c1cnc2ccccc2c1Nc1cccc(C(=O)O)c1 | 1% | 2% | -3% | 2% | 35 | 2%
CCc1nnc(NC(=O)c2cc(=O)c3cc(C)ccc3o2)s1 | . | . | -20% | -14% | . | .
COc1ccccc1C1CN(Cc2c(C)nn(C)c2Cl)Cc2ccccc2O1 (stereo unspecified) | . | . | -1% | -6%[9.04 µM] | . | .
Cc1ccc(S(=O)(=O)NC2CC(C)(C)NC(C)(C)C2)cc1 | 16% | 0% | -7% | 7% | 14 | -6%
CC(=O)C1=C(O)C(=O)N(c2ccc(Br)cn2)C1c1ccccc1[N+](=O)[O-] (stereo unspecified) | ? | ? | -28% | -10% | 4 | -5%
COc1ncc2nc(-c3cccs3)c(=O)n(Cc3ccc(F)cc3)c2n1 | -21% | . | -6% | -18% | . | -6%
O=C(/C=C/c1ccc(O)cc1)c1ccccc1O | ? | . | 15µM* | 26µM* | . | -2%
COc1ccccc1OCC(=O)Nc1nc(-c2ccc(S(=O)(=O)N3CCOCC3)cc2)cs1 | . | . | 13µM* | 21µM* | 11 | .
OC(c1ccccc1)c1nc(-c2csc3ccccc23)cs1 (stereo unspecified) | . | . | -2% | ? | 69 | .
CC(=O)Nc1cc(-c2ccc(N(C)C)cc2)cn2c(-c3ccc(F)c(Cl)c3)cnc12 | . | . | 15µM* | 18µM* | -17 | .
CC(=O)OCC1OC(C#Cc2ccc(Br)cc2)C=CC1OC(C)=O (stereo unspecified) | 2%[10 µM] | . | . | . | . | 3%[10 µM]
CC(C)C(Cl)=NOC(=O)Nc1ccc(F)cc1 | . | . | 2.3µM* | 1.5µM* | -100* | .
COc1ccc(-c2nn(-c3ccccc3)cc2C(=O)Nc2cccc(S(=O)(=O)NC3=NCCC3)c2)cc1 | . | 23µM* | ? | ? | ? | .
O=C(CN1C(=O)NC2(CCCC2)C1=O)OCCOc1cccc(Br)c1 | . | 8% | ? | ? | -60* | .
CCOC(=O)c1ccccc1NC(=O)N1CCn2c(C)ccc2C1CC (stereo unspecified) | 0%[0.365 µM] | -13% | ? | 23µM* | 1 | .
O=C(CSc1nnc(N2CCCC2)n1-c1ccccc1Cl)N1CCN(c2ccccn2)CC1 | . | -14% | ? | ? | -14 | .
Cc1ccc(-c2nc(C=Nc3ccc(O)cc3)c(O)o2)cc1 | -5% | 7% | 10µM* | 7.3µM* | -86* | 7%
CC(=O)c1c(C)oc2ccc(N(C(=O)Oc3ccccc3)S(=O)(=O)c3ccc(Cl)cc3)cc12 | . | . | -10% | -2% | . | .
CC(C)C[C@H](NC(=O)N1CCCCCC1)C(=O)N[C@H](Cc1cn(C)c2ccccc12)C(=O)N[C@H](Cc1ccccn1)C(=O)O | -19% | . | 0% | -2% | . | 2%
CC1=NN(C(=O)c2cc(C)nn2C)C(O)(C(F)(F)F)C1 (stereo unspecified) | 11µM* | 3% | 0.92µM* | 0.65µM* | 16 | ?
CCCN1C(=O)S/C(=C\c2ccc(N3CCOCC3)cc2C)C1=O | -21% | ? | . | . | . | -9%
Clc1cccc(-c2cc3nc4c(c(N5CCNCC5)n3n2)CCCC4)c1 | -9% | ? | . | . | . | -1%
SMILES | RORgamma inh | ELG1 repair inh | TDP1 cell noCPT | TDP1 cell CPT | IL-1B inflam inh | Gal4-VP16 FLuc
CCOc1ccccc1NC(=O)c1cccc(NC(=O)CC(c2ccccc2)c2ccccc2)c1 | 11% | -25% | 26µM* | 23µM* | -11 | -5%
Cc1cccc(N(C(=O)c2snc(C(N)=O)c2N)C(C(=O)NCC2CCCO2)c2c[nH]c3ccccc23)c1 (stereo unspecified) | 31% | ? | ? | ? | ? | -15%
CCC(C)c1ccc(NC(=S)NC(C)C2CCCO2)cc1 (stereo unspecified) | 6.3µM* | ? | 26µM* | -18% | 16 | 18µM*
COc1ccccc1N1CCN(c2ncc3c(n2)CCN(Cc2ccccc2F)C3)CC1 | . | . | 1% | 0% | . | .
CCOc1ccc(NC(=O)[C@H](Cc2ccccc2)N2Cc3ccccc3C2=O)cc1 | . | . | -3% | 5% | . | .
Cc1cc(/C=N/Nc2nc(N)ncc2[N+](=O)[O-])c(C)n1-c1ccccc1F | 1.6µM* | ? | . | . | . | 7.1µM*
COCCn1c(=O)c(-c2cccs2)nc2cnc(N3CCNCC3)nc21 | -34% | . | ? | ? | . | 0%
Cc1nc(-c2ccccn2)nc(SCC(=O)c2ccccc2)c1Cl | 4µM* | ? | ? | ? | . | 11µM*
O=C(NC(c1ccc(Cl)cc1)c1cnccn1)C1CCN(Cc2ccc(Oc3ccccc3)cc2)CC1 (stereo unspecified) | . | . | 16µM* | 15µM* | . | .
Cn1cccc1/C=C1\Cc2ccccc2C1=O | 1% | ? | -17% | -3% | 15 | -6%
CN1OC[C@@H]2CN(C(=O)Nc3ccccc3)[C@H](c3ccc(N4CCCCC4)cc3)C[C@@H]21 | . | . | -2% | ? | 17 | .
Cc1ccc(S(=O)(=O)CC2CSc3nc4ccccc4n32)cc1 (stereo unspecified) | ? | -9% | 1.8µM* | 1.8µM* | -3 | 1.1µM*
O=C(Nc1ccc(Cl)cn1)C1COc2ccccc2O1 (stereo unspecified) | 4µM* | 7% | -15% | ? | 2 | ?
CSCc1ccc(C(=O)OCc2nc3ccccc3s2)o1 | . | ? | -2% | ? | 16 | .
COc1ccc(C(=O)NCCn2cc(SCC(=O)Nc3ccc4c(c3)OCCO4)c3ccccc32)cc1 | . | . | 21µM* | ? | . | .
CCC1=C(CC2NCCc3ccccc32)CC2c3cc(OC)c(OC)cc3CCN2C1 (stereo unspecified) | . | . | 1.6µM* | 1.2µM* | -92* | .
